Source: PubChem (ICCB-Longwood Screening Facility, Harvard Medical School)
The list is not random: actives were taken first. Their share in the collection is about 1.4%.
Mtb MenB inh: M. tuberculosis MenB inhibitors, primary screen, biochemical, absorbance. MenB enzyme assay, absorbance read-out. inhibition, % (no concentration beside the values). 100,000 tested, 0.43% active; in the data active = inhibition above about 21%, passing the limit was not always enough
PV pol inh: poliovirus RdRp elongation inhibitors, primary screen, biochemical, fluorescence polarization, total intensity; AID 588519, 2011; poliovirus polymerase elongation; active compounds read low; Genome polyprotein (Poliovirus type 1 (strain Mahoney)), P03300; 150,000 tested, 0.66% active; % elongation, % (compound at 16.7 µg/mL); in the data active = % elongation below about 90%
Mtb MbtI inh: MbtI salicylate synthase inhibitors, primary screen, biochemical, fluorescence intensity | purified MbtI enzyme, fluorescence intensity read-out | inhibition, % (test concentration not listed) | P9WFX0 | 100,000 tested, 0.89% active; in the data active = inhibition mostly above about 56%, no sharp cut-off; inactive = mostly below about 77%
Target sequence (P9WFX0 whole entry, looked up): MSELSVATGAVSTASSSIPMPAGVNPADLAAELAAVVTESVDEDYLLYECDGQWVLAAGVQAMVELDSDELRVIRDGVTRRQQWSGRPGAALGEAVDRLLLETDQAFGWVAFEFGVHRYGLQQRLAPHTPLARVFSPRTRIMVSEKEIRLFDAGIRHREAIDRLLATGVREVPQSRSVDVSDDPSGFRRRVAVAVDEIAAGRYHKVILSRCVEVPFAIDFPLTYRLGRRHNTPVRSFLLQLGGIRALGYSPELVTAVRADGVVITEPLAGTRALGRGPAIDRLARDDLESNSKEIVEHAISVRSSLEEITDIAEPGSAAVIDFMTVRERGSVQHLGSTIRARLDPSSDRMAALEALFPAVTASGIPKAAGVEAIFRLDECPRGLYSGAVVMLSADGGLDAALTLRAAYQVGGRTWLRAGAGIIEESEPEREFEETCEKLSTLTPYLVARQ
AID504770: growth inhibition of E. coli YBA685, primary screen, V. cholerae RctB inhibitors; z-score (concentration not given with the values); 130,000 tested, 0.27% active; E. coli YBA685 rctB-dependent plasmid, OD600 growth, 3 h; active compounds read low; in the data active = z-score below about -2, passing the limit was not always enough
Numbers without * were called inactive; / = no result shown.

SMILES | Mtb MenB inh | PV pol inh | Mtb MbtI inh | AID504770
CCc1cccc(NC(=O)Nc2cn(C)c(=O)c3ccccc23)c1 | / | 79* | / | /
CCCN1CCOC(CC(=O)Nc2ccc(Br)cc2Br)C1=O (stereo not drawn) | / | / | 87* | 0.7
Cc1ccc(C(=O)Nc2ccc(-c3nc4ccccc4o3)c(O)c2)cc1 | -37 | 104 | -2 | -0.25
N#Cc1c(-c2ccccc2)cc(-c2ccccc2)nc1SCC(O)CS(=O)(=O)Cc1ccccc1 (stereo not drawn) | / | 80* | / | /
Cc1ccc(CNCCN2CCOCC2)o1 | 4 | 104 | / | -0.55
O=C(CSC1=Nc2ccccc2C2CC=NN12)Nc1ccc2c(c1)CCC2 (stereo not drawn) | -124 | 3.0* | 17 | 0.25
Cc1nc(-c2ccc(C(=O)O)cc2)cs1 | 28* | 103 | 20 | 1.9
CCOc1ccc(CCNC(=O)c2nc(-c3cccnc3)no2)cc1 | 5 | 103 | -23 | 0.75
COc1ccc(N2CCN(CCN3CCCCC3)CC2)cc1 | 19 | 101 | 9 | -0.1
COc1ccc2oc3nc(=O)c4ccccc4c-3cc2c1 | -30 | 97 | -12 | -0.75
Cn1c(=O)c(C#N)cc2c(=O)n3ccccc3nc21 | -52 | 106 | 88 | 1.3
O=C(OCc1cc(=O)oc2cc(O)ccc12)c1cc(Br)ccc1O | 2 | 103 | -97 | -0.55
Cc1ccccc1N1C(=O)C=CC1=O | -18 | 100 | 100* | 0.9
Cc1cccc(NC(=O)c2c(NC(=O)C(F)(F)F)sc3c2CCCCC3)c1 | / | 105 | / | /
O=C(Cc1ccccc1)NN(c1ccccc1)c1ccccc1 | -21 | 103 | / | 1.1
C=CCN(CC=C)C(=O)C[n+]1ccc(C(N)=O)cc1 | -15 | 103 | 0 | -4*
COc1ccc2c(c1)c1nc(N(C)C)nc3c1n2CCN3C | -28 | 6.0* | -48 | 2
O=C(O)/C=C/Sc1ccccc1 | -1 | 101 | 9 | -1.6
COC(=O)c1c(NC(=O)COc2ccc(Cl)cc2C)sc2c1CCCCC2 | / | 85* | / | /
Cc1n[nH]c(=S)n1CC1CCCO1 (stereo not drawn) | -16 | 103 | -6 | -0.1
CCC(C)NC(=O)CSc1nnc(-c2ccc(C)c(C)c2)o1 (stereo not drawn) | -20 | 105 | -10 | -0.9
O=C1C=CC(=O)N1CCc1ccc(Cl)cc1 | -7 | 101 | 100* | -1.8
Cc1cc(C)nc(N(C#N)C(=S)N(C)C)n1 | -5 | 102 | 102* | -1.1
O=C(OCc1cc(=O)oc2cc(O)ccc12)c1nc(Cl)ccc1Cl | -12 | 88* | -32 | -0.35
CC1CCN(Cc2ccc(NC(=O)Nc3cn(C)c(=O)c4ccccc34)cc2)CC1 | -11 | 101 | -29 | -0.4
SMILES | Mtb MenB inh | PV pol inh | Mtb MbtI inh | AID504770
COC(=O)C1=C(C)Nc2ccccc2S1 | -11 | 107 | 58* | 1.2
CC1=NN(c2ccccc2)C(=O)C1(C)N (stereo not drawn) | -10 | 105 | -1 | 0.95
CC(C)(C)Nc1n[nH]c(=S)s1 | -3 | 76* | 73* | 0.05
O=C1CSc2nnc(C3COc4ccccc4O3)n2N1 (stereo not drawn) | -55 | 95 | 85* | 0.5
CCOC(=O)CCN1C(=O)c2ccccc2C1=O | 1 | 107 | -1 | 1.3
O=C1OCCC1Sc1nnc(-c2cccs2)o1 (stereo not drawn) | -7 | 102 | -181 | -0.15
Cc1occc1-c1nnc2sc(-c3cccc(F)c3)nn12 | -73 | 103 | 95* | 0.15
Cc1ccc2o/c(=N\O)c(C(N)=O)cc2c1 | -12 | 100 | 100* | -1.6
CCOc1ccc(C(=O)Nc2sccc2C#N)cc1 | / | / | / | -0.85
N=c1oc2ccc(Br)cc2cc1-c1ccccn1 | / | 100 | 3 | 1.1
O=c1[nH]nc(SCCS(=O)(=O)c2ccc(F)cc2)n1C1Cc2ccccc2C1 | / | / | / | -0.15
COC(=O)c1sc(=S)n(-c2cc(OC)ccc2OC)c1N | -20 | 98 | 18 | -0.55
CCCCN1COc2c(cc(Cl)c3cccnc23)C1 | -10 | 101 | -119 | -5.8*
CC1CN(Cn2c(=S)oc3ccccc32)CC(C)O1 (stereo not drawn) | -28 | 90* | 60 | -0.9
CNc1ccc(O)cc1 | / | 59* | 101* | 1.1
COc1ccc(C(=O)CN2CCc3ccccc32)cc1 | / | 101 | -3 | 0.9
CCCCn1c(=N)n(CC(N)=O)c2ccccc21 | / | / | 0 | 0.25
N#Cc1cc2c(nc1SCC(=O)O)CCC2 | 6 | 108 | / | -2.4*
